S-ASM inh = blocks human secretory acid sphingomyelinase. Potency, µM (series often up to 57.5 µM), without a hit: at the highest dose activity change, negative = inhibition, hits mostly inhibitors. P17405. placental ASM, HMU-PC fluorogenic substrate, 60 min. actives 0.006% (n = 340,000); further: potency means the concentration at half of the fitted maximal effect
Target sequence (P17405 47-631 limits assumed): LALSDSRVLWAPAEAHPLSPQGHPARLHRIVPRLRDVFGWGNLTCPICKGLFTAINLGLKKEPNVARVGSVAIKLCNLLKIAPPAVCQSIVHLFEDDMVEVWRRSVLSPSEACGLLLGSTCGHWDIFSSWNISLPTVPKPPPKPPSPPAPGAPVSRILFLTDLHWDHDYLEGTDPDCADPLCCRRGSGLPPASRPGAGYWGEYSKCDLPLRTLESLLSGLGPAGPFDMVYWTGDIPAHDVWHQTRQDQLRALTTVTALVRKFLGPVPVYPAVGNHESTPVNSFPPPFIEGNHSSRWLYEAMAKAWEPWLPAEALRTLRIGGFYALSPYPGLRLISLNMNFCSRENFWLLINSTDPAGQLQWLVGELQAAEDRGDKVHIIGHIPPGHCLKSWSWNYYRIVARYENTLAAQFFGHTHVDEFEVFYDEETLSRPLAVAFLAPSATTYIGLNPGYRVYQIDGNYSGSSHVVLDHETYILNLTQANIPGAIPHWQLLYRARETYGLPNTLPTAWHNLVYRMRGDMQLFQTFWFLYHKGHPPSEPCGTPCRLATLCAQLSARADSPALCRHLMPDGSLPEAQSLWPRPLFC
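HMU-PC0 cleavage (9 uM final) by human placental ASM, 60 min at 37 °C following 10 min compound exposure at RT; stopped at pH 10, fluorescence Ex 386/Em 447 nm.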
a7 integrin act = activates integrin-mediated alleviation for muscular dystrophy | Potency, µM (titrated, usually from 38.3 µM), inactives show at the top dose activation, usual class: activators | actives 0.064% (n = 350,000) | alpha7betagal myoblasts, beta-gal FDG fluorescence, 48 h;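 further: potency means the concentration at half of the fitted maximal effect; 100% = response of the positive control SU9516; nearly all actives have a fitted effect of over 60% in size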
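alpha7betagal+/- myoblasts (passage 13, 250/well) treated 48 h at 37C with compounds at 1:260 dilution of DMSO stock. Lysed, then beta-galactosidase activity read as FDG fluorescence (ex 480/em 540) after 30 min, with pre-read for autofluorescence.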
gsp antagonist = antagonizes gsp, the McCune-Albright syndrome mutation; Potency, µM (highest dose often 76.9 µM), for the others: at the top dose activity change, negative = inhibition, actives largely listed as inhibitors; gsp-mutant cells, cAMP HTRF, 30 min; actives 0.4% (n = 340,000); AID 624288; calls by dose curve; cell line not stated here;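 further: intracellular cAMP measured with PDE inhibitor Ro 20-1724 present during compound exposure; potency means the concentration at half of the fitted maximal effect; on the % scale 0 is the no-effect control and ±100 the full control effect; nearly all actives have a fitted effect of over 65% in size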
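Cells, 2000/well, grown 16–24 h in DMEM 10% FBS with 0.5 mg/ml G418, then compounds plus […] (300 uM addition stock), 30 min at 37C. cAMP read by HTRF (cAMP-d2 and anti-cAMP antibody-K in lysis buffer) after 30 min RT.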
RXFP1 agonist = agonists of human relaxin receptor RXFP1. HEK293T-RXFP1 cAMP TR-FRET, 30 min; response scale: percent of porcine relaxin response, buffer zero. AID 2676. Potency, µM (top dose mostly 57.5 µM), for inactives: top-dose activation, hits mostly activators. actives 0.3% (n = 370,000); further: potency means the concentration at half of the fitted maximal effect; on the % scale 0 is the no-effect control and ±100 the full control effect; nearly all actives have a fitted effect of over 60% in size
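HEK293 cells stably expressing RXFP1, treated 30 min at 37C with compounds plus PDE4 inhibitor Ro 20174; cAMP measured by HTRF TR-FRET. Normalized to buffer and 29 nM porcine relaxin; EC50 by Hill fit.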
RXFP1 antag = blocks the human relaxin receptor RXFP1. activity change, negative = inhibition, % at 57.5 µM. actives 0.59% (n = 350,000). HEK293-RXFP1, relaxin-stimulated cAMP HTRF, 30 min; stronger effect = lower value;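 active means activity change of -60% or lower, but not beyond a set lower limit; inconclusive means change between -60% and -40%, or beyond the set limit; inactive means change above -40%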; further: on the % scale 0 is the no-effect control and ±100 the full control effect
gsp ag = activates gsp, the McCune-Albright syndrome mutation; Potency, µM (top dose mostly 76.9 µM), without a hit: top-dose activation (cAMP increase), most hits filed as activators; actives 0.13% (n = 340,000); gsp mutant cells, cAMP HTRF, 30 min; active means well fitted activation curve with a large enough effect; inconclusive means small, poorly fitted or top-dose-only effect, or another doubt; inactive means no such curve, though single readings can be large or run the other way; cell line not stated here;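 further: phosphodiesterase inhibitor Ro 20-1724 added with compounds to block cAMP breakdown; potency means the concentration at half of the fitted maximal effect; nearly all actives have a fitted effect of over 60% in size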
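Cells in DMEM/10% FBS with G418 were pretreated with compounds in DMSO plus […] (300 uM stock) for 30 min at 37C. cAMP was measured by HTRF (cAMP-d2 plus anti-cAMP antibody-K) after 30 min at room temperature.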
The depositor's hits bear a star; ? = inconclusive; · = no result given; [ ] = dose if it differs, or a comment. Shown are actives, neighbours in structure and some others; about 1.1% of the full set was active somewhere. Unless noted, the call rests on the fitted dose curve; in most records, active means well fitted curve in the direction sought with a large enough effect; inconclusive means small, poorly fitted or top-dose-only effect, or another doubt; inactive means no such curve, though single readings can be large; an effect the other way counts as inactive or inconclusive.

SMILES	S-ASM inh	a7 integrin act	gsp antagonist	RXFP1 agonist	RXFP1 antag	gsp ag
CN(C)CCN(Cc1ccco1)C(=O)c1cc2c(s1)-c1ccccc1OC2	·	·	·	11.8%	-13.5	·
Cc1ccc(CSc2nc3cccnc3n2Cc2nc(-c3ccccc3F)oc2C)cc1	·	·	·	6.1%	10.6	·
CCc1nnc(NC(=O)CSc2nnc(CNc3ccc(C)cc3)n2C)s1	3.9%	0.0%	1.1%	-4.1%	3.0	-19.9%
COc1ccc(NC(=O)NNC(=O)c2ccc3ccccc3c2O)c(OC)c1	177.7%	5.5%	3.4%	15.7%	-0.6	38.6%
CCN1CCN(C(c2ccc(OC)cc2)c2c(O)cc(C)n(CCOC)c2=O)CC1 (centres undefined)	·	·	·	0.0%	-2.6	·
CCCCn1c(/N=C/c2ccccc2NS(=O)(=O)c2ccc(C)cc2)nc2ccccc21	4.1%	-23.4%	?	-1.3%	·	1.2%
COc1ccc2occ(CC(=O)Nc3ccc(S(=O)(=O)Nc4nc(C)cc(C)n4)cc3)c2c1	·	·	·	1.5%	-25.3	·
CCOc1ccc(CSc2nc(C)cc(COC)c2C#N)cc1OCC	-2.0%	-15.7%	-3.3%	0.0%	-0.3	0.7%
Cc1cc(=O)n2nc(N3CCCC3C(=O)Nc3ccccc3C)sc2n1 (centres undefined)	6.1%	17.0%	4.5%	?	6.6	12.6µM*
Cc1cc2c(s1)c1c(n2C)C(=O)N(Cc2ccccc2F)C1	·	·	·	0.7%	·	·
Cc1cccc(OC(C)C(=O)N2CCC(c3nc4ccccc4o3)CC2)c1C (centres undefined)	·	·	·	-0.5%	-63.1*	·
O=C(NC(Nc1nc2ccc([N+](=O)[O-])cc2s1)(C(F)(F)F)C(F)(F)F)c1ccccc1Cl	-9.7%	-38.4%	25.1µM*	1.4%	-24.6	-1.1%
CCOC(=O)N1CCN(S(=O)(=O)c2c(C)nc3scc(C)n3c2=O)CC1	-2.8%	11.4%	-23.7%	14.1µM*	18.2	?
CC1Sc2ccc(S(=O)(=O)N3CCC(C(=O)NCC(C)c4ccccc4)CC3)cc2NC1=O (centres undefined)	-8.0%	-33.6%	28.2µM*	0.0%	-6.2	?
COc1ccccc1N1CCN(C(=O)c2cc3c(=O)n(Cc4ccco4)ccc3nc2C)CC1	·	·	·	5.0%	-9.0	·
NC(=O)c1sc2nc3c(c(-c4ccco4)c2c1N)CCCC3	-3.1%	?	0.1%	0.0%	-2.5	8.3%
CCN(CC)S(=O)(=O)c1ccc(OC)c(NC(=O)COc2ccc3c(C)cc(=O)oc3c2)c1	89.3%	7.5%	-49.4%	?	·	8.91µM*
COc1cccc(CNC(=O)c2ccc(NC(=O)N3CCCCc4ccccc43)cc2)c1OC	·	·	·	-0.2%	·	·
Cc1ccc(NC(=S)NC2CCSc3ccccc32)cc1 (centres undefined)	-7.1%	-44.6%	-7.5%	1.0%	-61.6*	-7.0%
CC(NC(=O)C(=O)N1CCCCC1)C(c1cccs1)N1CCN(Cc2ccccc2)CC1 (centres undefined)	1.1%	-7.1%	1.0%	2.8%	-66.3*	?
CCC(=O)Oc1ccc2c(c1)CC[C@@H]1[C@@H]2CC[C@@]2(C)[C@H]1C[C@@H](OC(=O)CC)[C@@H]2OC(=O)CC	·	·	·	·	-20.5	·
CCC(=O)Nc1ccc2nc(SCCOc3ccc(C)cc3OC)sc2c1	·	·	·	3.0%	·	·
CCOC(=O)c1sc(NC(=O)CCC(=O)O)nc1C	1.3%	4.1%	4.1%	-0.3%	-85.2*	?
COc1cc(NC(=O)C(=O)NCCN(C)C)c(OC)cc1Cl	1.9%	25.5%	5.4%	11.3%	-69.4*	-1.3%
O=C(CCCCC(=O)OCC1CCCO1)OCC1CCCO1 (centres undefined)	3.8%	2.6%	14.7%	·	-8.8	-43.2%
